Active and inactive are the calls of the source. Rule for the calls: active = hit-call score of the fitted dose curve at least 0.9, where 1 is the maximum; inactive = score below 0.9.

Sequence of Cytochrome P450 3A7 (Homo sapiens) (P24462 whole entry, looked up): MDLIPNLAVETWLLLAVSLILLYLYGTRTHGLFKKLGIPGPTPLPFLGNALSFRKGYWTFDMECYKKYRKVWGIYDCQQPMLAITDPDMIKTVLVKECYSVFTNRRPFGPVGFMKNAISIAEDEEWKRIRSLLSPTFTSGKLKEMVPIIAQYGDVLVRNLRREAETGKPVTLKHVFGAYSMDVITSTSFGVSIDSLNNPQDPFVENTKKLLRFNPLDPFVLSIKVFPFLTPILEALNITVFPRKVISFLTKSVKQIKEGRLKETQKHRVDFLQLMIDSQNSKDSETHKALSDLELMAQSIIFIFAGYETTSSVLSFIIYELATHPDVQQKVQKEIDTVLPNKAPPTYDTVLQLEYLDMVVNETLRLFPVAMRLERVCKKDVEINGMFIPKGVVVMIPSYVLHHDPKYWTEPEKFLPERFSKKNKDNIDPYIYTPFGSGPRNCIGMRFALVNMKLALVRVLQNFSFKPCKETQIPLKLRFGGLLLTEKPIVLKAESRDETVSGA

Read-out in this assay: Cytochrome P450 3A7 (Homo sapiens) (UniProt P24462)
Kind of assay: LTEA_HepaRG_CYP3A7: Life Technologies and Expression Analysis (LTEA) Assay for CYP3A7 using HepaRG (AID 2283492). As to conditions: mRNA level, 48 h; actives raise or lower the signal. The procedure, abridged:
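qRT-PCR of CYP3A7 in HepaRG lysates after 48 h treatment; concentration-response (8 points, max 100 uM) analysed bidirectionally relative to 0.5% DMSO controls.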
With `CC(C)(O)c1coc(S(=O)(=O)NC(=O)Nc2c3c(cc4c2CCC4)CCC3)c1`, the AC50 was 10.5 µM (active).

`CCOCCOCCOCCO`: the result was inactive. In the case of `O=C(CCCCCCCCc1cccnc1)N1CCC(C=C(c2ccccc2)c2ccccc2)CC1`, the compound was called inactive.

Turning to `CCOC(=O)CC(CC(=O)OCC)(OC(C)=O)C(=O)OCC`, the call was inactive.

For `Cc1ccc(C)c(O)c1`, the result was inactive. `CCCCC(CC)COC(=O)CCCCCCCCC(=O)OCC(CC)CCCC` (configuration not stated): the outcome was inactive. For `O=C(O)c1cc(N=Nc2ccc(S(=O)(=O)Nc3ccccn3)cc2)ccc1O`, the outcome was inactive. As for `CCN(C(=O)c1cc(C)cc(OC[C@H](C)Nc2ccncc2)c1)C(C)C`, the AC50 is 8.43 µM (active). Turning to `CC(=O)OC[C@H]1O[C@@](COC(C)=O)(O[C@H]2O[C@H](COC(C)=O)[C@@H](OC(C)=O)[C@H](OC(C)=O)[C@H]2OC(C)=O)[C@@H](OC(C)=O)[C@@H]1OC(C)=O`, the compound was classed as inactive. On the same count and under the same terms, then `CCCCCCc1ccc(O)cc1O`, with “inactive”. In the case of `CN(C)c1ccc(Cc2ccc(N(C)C)cc2)cc1`, the AC50 was 11.6 µM (active). `O=C(O)c1cccc(Oc2ccccc2)c1`: the outcome was inactive. `CC(C)=CCCC(C)=CC=O`: the compound was classed as inactive. In the case of `O=C(NS(=O)(=O)/C=C/c1ccccc1)c1ccc(F)cc1Cl`, the AC50 is 28.7 µM (active). `CCCCC(CC)COC(=O)c1ccc(C(=O)OCC(CC)CCCC)cc1` (configuration not stated): the call was inactive. As to `Cc1c(-c2cccnc2)c2ccccc2n1CCCCC(=O)O`, the AC50 is 21.3 µM (active).

Take `Oc1ccc2c(c1)-c1ccccc1C2`: the compound was called inactive. Still for that read-out and setting: with `CC(C)CCCCCCOC(=O)c1ccc(C(=O)OCCCCCCC(C)C)c(C(=O)OCCCCCCC(C)C)c1` the entry was “inactive”.

As for `CC(C)CC(C)(O)C#CC(C)(O)CC(C)C` (configuration not stated), the outcome was inactive. The same measure, in the same setting: with `CCOC(=O)COc1ccc2c(c1)CC(NCC(O)c1cccc(Cl)c1)CC2` (configuration not stated) the entry was “inactive”. On to `CCn1nc(Cc2ccccc2)cc1C1CCN(C[C@H]2C[C@H](N(C)[C@@H](C(=O)O)C(C)C)C[C@@H]2c2cccc(F)c2)CC1`, for which the compound was classed as inactive. Consider `COC(=O)CC(=O)OC`, for which the AC50 was 3.64 µM (active).

For the origin of these results see PubChem BioAssay (EPA / NIEHS).
